Screens deposited in PubChem BioAssay by National Center for Advancing Translational Sciences (NCATS).
Compounds with a hit are over-represented: about 7.3% of the library has one in this group of screens.
Rab9 prom act: qHTS Assay for Rab9 Promoter Activators; Huh7 Rab9 promoter-luciferase reporter, luminescence, 24 h; Potency, µM (series often up to 9.22 µM), hits mostly activators; hit rate 2.8% among 320,000; AID 485297, 2010; note: nearly all actives have a fitted effect of over 60% in size
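Luminescence from Amplite-detected luciferase (10 minutes, ambient) reports Rab9 promoter activation. Before that, stable Rab9-luciferase Huh7 cells (1500/well, reduced-serum OP-MEM I plus 10% FBS) were exposed to compound for 24 hours at 37C.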
ELG1 genotox: qHTS screen for small molecules that induce genotoxicity in human embryonic kidney (HEK293T) cells expressing luciferase-tagged ELG1. HEK293T ELG1-luciferase reporter, luminescence, 16 h. Potency, µM (highest dose often 46 µM), most hits filed as activators. hit rate 1.3% among 330,000; note: nearly all actives have a fitted effect of over 60% in size
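Luminescence read-out: rising ELG1-luciferase signal, reflecting elevated ELG1 protein under genetic stress, flags genotoxic compounds. Cells were treated for 16 hr at 37 °C before ONE-Glo detection.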
NPC1 promoter act: qHTS Assay for NPC1 Promoter Activators; Huh7 NPC1 promoter luciferase reporter, 24 h; Potency, µM (doses to about 9.22 µM), usual class: activators; hit rate 2.4% among 320,000; AID 485313, 2010; note: nearly all actives have a fitted effect of over 60% in size
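Stable NPC1-promoter luciferase Huh7 line; cpd (DMSO) 24 h, 37 °C, 5% CO2; Amplite luciferase reagent 10 min RT; luminescence readout. qHTS format.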
FLuc counter: qHTS profiling assay for firefly luciferase inhibitor/activator using purifed enzyme and Km concentrations of substrates (counterscreen for miR-21 project); Potency, µM (highest dose often 57.5 µM), usual class: inhibitors; purified FLuc, Km substrates, luminescence inhibition; hit rate 6.9% among 360,000; AID 588342, 2011; note: nearly all actives have a fitted effect of over 55% in size
Target sequence (P08659 whole entry, looked up): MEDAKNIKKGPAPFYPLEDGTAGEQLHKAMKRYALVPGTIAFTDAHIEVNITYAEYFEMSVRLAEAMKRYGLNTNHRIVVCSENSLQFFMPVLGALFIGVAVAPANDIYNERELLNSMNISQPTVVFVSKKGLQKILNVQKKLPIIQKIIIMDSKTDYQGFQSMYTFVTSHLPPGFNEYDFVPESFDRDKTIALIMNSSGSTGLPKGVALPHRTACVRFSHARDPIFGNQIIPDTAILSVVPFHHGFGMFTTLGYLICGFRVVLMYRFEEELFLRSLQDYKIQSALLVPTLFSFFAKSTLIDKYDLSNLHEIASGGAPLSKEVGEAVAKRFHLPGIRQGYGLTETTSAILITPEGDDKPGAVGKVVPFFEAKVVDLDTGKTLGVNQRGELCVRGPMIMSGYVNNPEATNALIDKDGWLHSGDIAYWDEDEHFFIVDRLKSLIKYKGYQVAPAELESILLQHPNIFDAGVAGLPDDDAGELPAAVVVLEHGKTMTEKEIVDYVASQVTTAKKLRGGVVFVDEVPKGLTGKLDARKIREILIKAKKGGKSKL
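Purified P. pyralis luciferase, 10 nM final, with Km-level 10 uM D-luciferin and 10 uM ATP in 50 mM Tris acetate pH 7.5, 10 mM Mg acetate, 0.01% Tween-20, 0.05% BSA; 6-point qHTS titration about 60 µM downward; luminescence read.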
Luc counter: Counterscreen for Luciferase (Kinase-Glo TM) Inhibition; hit rate 0.28% among 200,000; Potency, µM (titrated, usually from 38.3 µM), usual class: inhibitors; AID 1379, 2008; Kinase-Glo luciferase, ATP luminescence, 8 min; note: nearly all actives have a fitted effect of over 60% in size
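Recombinant Kinase-Glo luciferase, 10 uM ATP (linear range), luciferin; imidazole pH 7.2 / KCl / MgCl2 / Tween / BSA buffer; 8 min RT; luminescence.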
SMN2 splice up: qHTS Assay for Enhancers of SMN2 Splice Variant Expression; hit rate 2.8% among 210,000; AID 1458, 2008; Potency, µM (series often up to 46.1 µM), most hits filed as activators; HEK293 SMN2-luciferase splicing reporter, luminescence, 30-36 h; note: nearly all actives have a fitted effect of over 55% in size
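HEK293 cells carry an SMN2 […]–luciferase reporter in which exon 7 inclusion puts luciferase in frame. Cells were plated 10-12 h before compound addition, then incubated 30-36 h at 37C. ONE-Glo luminescence was read; sodium butyrate at 4.5 mM final served as control.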
Hits are given with their value; n = inactive; u = inconclusive; x = not tested or not shown; [ ] = remark or other dose. Calls come from the whole dose curve; as a rule, active = well fitted curve in the direction sought with a large enough effect; inconclusive = small, poorly fitted or top-dose-only effect, or another doubt; inactive = no such curve, though single readings can be large; an effect the other way counts as inactive or inconclusive.

SMILES	Rab9 prom act	ELG1 genotox	NPC1 promoter act	FLuc counter	Luc counter	SMN2 splice up
Cc1cccc(-n2ncc(C(=O)N3CCN(Cc4ccccc4)CC3)c2C2CCN(C(=O)OC(C)(C)C)CC2)c1	x	x	x	n	x	x
NC(=O)c1ccc(NC(=O)C2CCCO2)cc1 (stereo not drawn)	n	n	n	n	n	n
COc1ccc(C2CC(c3ccccc3)=NN2c2ccc(S(N)(=O)=O)cc2)cc1OC (stereo not drawn)	n	n	n	n	n	n
CCOC(=O)c1cnc(SCC(=O)N2CCN(C(=O)c3ccco3)CC2)nc1N	n	n	n	n	n	n
CCOC(=O)Cc1csc(NC(=O)c2ccc(F)cc2)n1	n	n	n	u	x	x
c1ccc(C2=NNC(=NC3CC3)SC2)cc1	0.112µM	u	u	1.35µM	4.47µM	2.51µM
CC(C)c1ccc(Nc2c(-c3ccc(N(C)C)cc3)nc3cnccn23)cc1	x	x	x	u	x	n
Cc1ccc(OCCn2c(=O)sc3ccccc32)cc1	u	u	3.5µM	6.7µM	n	13µM
Cc1cccc(C(=O)c2c(N)sc3c2CCC(C)C3)c1 (stereo not drawn)	u	u	u	21µM	x	x
Cc1ccc2c(Cl)c(C(=O)Nc3cccnc3)sc2c1	4µM	n	2.8µM	1.9µM	n	u
CCCNC(=O)C1CC(=O)N(c2ccc(OCc3ccc(Cl)cc3)cc2)C1 (stereo not drawn)	3.98µM	1.83µM	1.41µM	2.13µM	x	x
O=C(COc1cccc2ccccc12)Nc1nc2ccccc2[nH]1	n	n	n	u	n	n
CCc1nnc(NC(=O)c2ccncc2)s1	n	n	n	n	n	n
CCCCN(CC)CCNC(=O)C1CCN(c2nnc(C)c3c(C)n(-c4ccc(C)cc4)nc23)CC1	x	x	x	n	x	x
Cc1cc(C(=O)CSc2n[nH]c(N)n2)c(C)n1-c1cccc(F)c1	u	u	n	23.9µM	n	u
Cc1nc(C)c(-c2nnc(-c3ccc(C(C)(C)C)cc3)o2)cc1C(=O)NN	n	n	n	24µM	n	n
CC(=O)c1cccc(OCc2cc(C(=O)N(C)CCC3CCOCC3)no2)c1	u	n	n	17µM	x	x
CCOc1ccc2nc(SCC(=O)c3cccs3)sc2c1	2.8µM	15µM	2.5µM	2.7µM	n	u
Cc1ccc(/C=C/C(=O)NC(=S)Nc2ccc(S(=O)(=O)Nc3cc(C)on3)cc2)cc1	n	n	n	9.53µM	x	x
O=C(Nc1ccc(O)c(-c2nc3ccccc3s2)c1)c1cccs1	n	n	n	u	n	n
Cc1cc(N)n2ncc(-c3ccc(F)cc3)c2n1	3.2µM	16µM	u	11µM	n	u
CC(C)(C)c1ccc2c(c1)OC(C(=O)N/N=C\c1ccc(-c3cccc(C(=O)O)c3)o1)CO2 (stereo not drawn)	n	n	n	19µM	x	x
COCCn1c(C)cc(C2=NNC(=Nc3ccc(Cl)cc3Cl)SC2)c1C	n	n	n	u	n	n
CCOC(=O)c1cc(-c2ccc(/C=C3/C(=O)NC(=O)C(C#N)=C3C)o2)ccc1Cl	n	n	n	u	n	n
Cc1cc(NC(=O)c2ccc3[nH]c(C)c(C)c3c2)ccn1	n	n	n	15µM	x	x
SMILES	Rab9 prom act	ELG1 genotox	NPC1 promoter act	FLuc counter	Luc counter	SMN2 splice up
COc1ccc(-c2nnc(C3CCN(C(=O)c4ccccc4F)CC3)o2)cc1	x	x	x	u	x	n
O=C1/C(=C\c2ccc3c(c2)OCO3)CCC/C1=C/c1ccc2c(c1)OCO2	n	n	n	u	n	n
Cc1cc(=O)n(CC(=O)N2CCCCC2)c2c1c(C)nn2C	x	x	x	n	x	x
Cc1ccc(C(=O)N(CC(C)C)c2nc3ccccc3s2)o1	n	n	n	u	x	x
O=C1c2ccccc2CCC12N=NCC2c1ccccc1 (stereo not drawn)	n	n	n	17µM	n	n
Cn1nccc1C(=O)Oc1cccc(/C=N/NC(=O)c2ccccc2O)c1	n	u	n	9.5µM	x	x
C[C@@H](O)C#C[Si](C)(C)c1ccccc1	x	x	x	x	n	n
Cc1cc(NC(=O)c2ccc(F)cc2F)n(-c2nc3ccccc3[nH]2)n1	n	n	n	n	n	n
Cc1ccc2c(c1)c1c(c(=O)n(-c3ccccc3)c(=O)n1CC(=O)NCCC1=CCCCC1)n2C	x	x	x	n	x	x
Cc1ccsc1C(=O)OCc1cc(=O)n2ccsc2n1	1.41µM	u	2.51µM	10.7µM	x	x
O=C(Nc1cccc([N+](=O)[O-])c1)c1ccccc1	n	n	n	u	x	x
O=C(Cc1cccs1)NCc1cccc(CNC(=O)Cc2cccs2)c1	n	n	n	n	n	n
Nc1n[nH]c(N)c1N=Nc1ccc(Cl)cc1	n	u	n	15µM	n	n
CSc1ccc(C(=O)N2CCc3ccc(NC(=O)c4ccccn4)cc3C2)cc1	u	n	u	19µM	x	x
COc1ccc(C)cc1NC(=O)CCn1nc(C)cc1C	x	x	x	n	x	x
COc1cc(/C=N/NC(=O)c2[nH]nc3c2CCc2ccccc2-3)ccc1O	n	n	n	27µM	n	n
CC(C)(C)c1ccc(C(=O)CS(=O)(=O)c2ccccc2)cc1	0.89µM	u	1.4µM	2.1µM	n	n
Cn1c(=O)c(CCc2ccccc2)nc2cnc(N3CCNCC3)nc21	x	x	x	x	n	u
CCc1nnc(NC(=O)c2ccc3ncsc3c2)s1	u	u	u	23.9µM	x	x
COc1ccc(N(C(=O)c2cccc(C)c2)S(=O)(=O)c2ccc3c(c2)n(C)c(=O)n3C)cc1	x	x	x	n	x	n
N#CC(C#N)=c1ccc2c(c1)N1C3=C(CCCC3)CC3CCCCC31N=2 (stereo not drawn)	n	n	n	12µM	u	n
CN(C)CCCNC(=O)/C(=N\O)c1ccccc1	n	n	n	n	n	n
Cc1ccc(OCCSc2ncccn2)c(C)c1	0.501µM	u	0.631µM	2.13µM	n	3.16µM
COc1cc(OC)c(OC)cc1CN1CCc2nc(N3CCN(c4ccccc4F)CC3)ncc2C1	x	x	x	n	x	x
CCOc1cccc(/C=C/c2cc(C(=O)O)c3ccccc3n2)c1OC	4.5µM	u	2µM	1.1µM	x	x
SMILES	Rab9 prom act	ELG1 genotox	NPC1 promoter act	FLuc counter	Luc counter	SMN2 splice up
COc1cccc(-c2cc(C(F)(F)F)n3nc(C(=O)N4CCCCC4c4cccnc4)cc3n2)c1 (stereo not drawn)	n	n	n	15µM	n	n
Brc1ccc(-c2nnc(SCCC3OCCCO3)o2)cc1	n	n	n	15µM	n	n
CC(=O)c1ccc(OCc2cc(=O)n3ccsc3n2)cc1	3.98µM	u	u	u	n	u
CC1CCCN(C(=O)COc2ccc(NC(=O)c3cccs3)cc2)C1 (stereo not drawn)	n	n	n	9.5µM	n	n
O=C(O)c1cc(-c2ccc3c(c2)OCCO3)n[nH]1	n	n	n	11µM	n	x
CCOc1ccc2nc(SCC(=O)Nc3cccc(S(=O)(=O)NC4=NCCCCC4)c3)[nH]c2c1	n	n	n	21µM	n	n
N/C(=N\OC(=O)c1ccc(Cl)c([N+](=O)[O-])c1)c1ccccc1	n	n	n	12µM	x	x
COc1ccc(-n2cc(-c3ccccc3)nc2SC)cc1	u	u	u	13µM	n	20µM
